According to the supplement of paper PMC10849652:
Targets with a hit are over-represented here; the source holds about 8,800 in all. About 0.5% of all pairs of compound and target were hits.

What was measured:
Experiment in all cases: log2 fold change, soluble protein after heating vs DMSO (PISA); higher = thermal stabilisation; K562 lysate, 10 uM; active = over 0.2 and 3.5 SD of the protein, either way, in both replicates (recomputed)
alvocidib = compound: CN1CC[C@H](c2c(O)cc(O)c3c(=O)cc(-c4ccccc4Cl)oc23)[C@H](O)C1 [alvocidib]
Summary of the method: (§1)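 Dounce homogenisation of K562 pellets in PBS pH 7.4 with 1 mM MgCl2 produced a crude extract, used at 1 mg/mL protein. Exposure to 10 μM compound lasted 30 min, and aliquots were then heated for 3 min across 48°C-58°C, pooled and brought to 0.5% NP-40 at 4°C. The supernatant after 21,000xg for 90 min was quantified by TMTpro 16plex LC-MS/MS with channel sums equalised. Duplicate values are given as log-two fold change in thermal stability relative to solvent controls.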

Tubastatin A = compound: CN1CCc2c(c3ccccc3n2Cc2ccc(C(=O)NO)cc2)C1 [Tubastatin A]
Summary of the method: as §1

[1] = compound: CNC(=O)C1=CC=CC=C1NC2=NC(=NC=C2Cl)NC3=C(C=C(C=C3)N4CCOCC4)OC
Summary of the method: as §1

defactinib = compound: CNC(=O)c1ccc(Nc2ncc(C(F)(F)F)c(NCc3nccnc3N(C)S(C)(=O)=O)n2)cc1 [defactinib]
Summary of the method: as §1

[2] = compound: CNc1nc(-c2ccc3c(N)n[nH]c3c2)cc(N2C[C@@H](C(=O)NC3CCCCC3)CC[C@H]2C)n1
Summary of the method: as §1

encorafenib = compound: COC(=O)N[C@@H](C)CNc1nccc(-c2cn(C(C)C)nc2-c2cc(Cl)cc(NS(C)(=O)=O)c2F)n1 [encorafenib]
Summary of the method: as §1

[3] = compound: COC(=O)[C@H](CCSC)NC(=O)C1=C(C=C(C=C1)NC[C@H](CS)N)C2=CC=CC=C2
Summary of the method: as §1

alisertib = compound: COc1cc(Nc2ncc3c(n2)-c2ccc(Cl)cc2C(c2c(F)cccc2OC)=NC3)ccc1C(=O)O [alisertib]
Summary of the method: as §1

[4] = compound: COc1cc2nc(-c3cc(F)ccc3O)nc(N[C@@H]3CNC[C@H]3C(C)(C)O)c2cc1OC
Summary of the method: as §1

gefitinib = compound: COc1cc2ncnc(Nc3ccc(F)c(Cl)c3)c2cc1OCCCN1CCOCC1 [gefitinib]
Summary of the method: as §1

Measured: log2 fold change

TOPBP1 (UniProt Q92547)
inactive: alvocidib 0.024 | Tubastatin A -0.067 | [1] 0.033 | defactinib 0.047 | [2] 0.01 | encorafenib -0.024 | [3] 0.108 | alisertib -0.039 | [4] 0.034 | gefitinib 0.008

TPM4 isoform 2 (UniProt P67936)
inactive: alvocidib 0.062 | Tubastatin A 0.03 | [1] -0.027 | defactinib -0.059 | [2] 0.028 | encorafenib -0.004 | [3] -0.077 | alisertib -0.098 | [4] -0.01 | gefitinib -0.004

TTC12 isoform 2 (UniProt Q9H892)
inactive: alvocidib -0.024 | Tubastatin A -0.279 | [1] -0.06 | defactinib -0.05 | [2] -0.041 | encorafenib -0.052 | [3] -0.03 | alisertib -0.145 | [4] -0.043 | gefitinib 0.137

TIMM44 (UniProt O43615)
Chain of UniProt O43615 (O43615 whole entry, looked up): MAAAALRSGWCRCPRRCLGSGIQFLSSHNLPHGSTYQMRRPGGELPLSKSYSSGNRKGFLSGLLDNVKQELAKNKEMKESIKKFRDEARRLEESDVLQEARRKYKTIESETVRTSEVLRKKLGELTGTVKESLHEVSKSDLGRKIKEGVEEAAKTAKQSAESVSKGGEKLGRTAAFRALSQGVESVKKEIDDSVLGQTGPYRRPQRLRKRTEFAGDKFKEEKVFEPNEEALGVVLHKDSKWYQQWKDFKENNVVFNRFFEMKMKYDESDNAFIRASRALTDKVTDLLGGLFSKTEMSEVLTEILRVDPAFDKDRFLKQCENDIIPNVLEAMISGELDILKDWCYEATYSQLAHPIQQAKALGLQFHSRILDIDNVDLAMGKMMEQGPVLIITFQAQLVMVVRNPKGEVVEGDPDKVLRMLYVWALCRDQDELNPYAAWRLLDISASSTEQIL
inactive: alvocidib 0.001 | Tubastatin A 0.083 | [1] 0.039 | defactinib 0.018 | [2] -0.017 | encorafenib 0.056 | [3] 0.08 | alisertib 0.082 | [4] -0.04 | gefitinib 0.017

TTC27 (UniProt Q6P3X3)
inactive: alvocidib 0.012 | Tubastatin A -0.148 | [1] -0.049 | defactinib 0.023 | [2] -0.007 | encorafenib 0.028 | [3] 0.057 | alisertib 0.027 | [4] 0.012 | gefitinib 0.02

TUBB (UniProt P07437)
inactive: alvocidib 0.01 | Tubastatin A -0.035 | [1] -0.001 | defactinib 0.007 | [2] 0.007 | encorafenib -0.013 | [3] 0.081 | alisertib 0.014 | [4] -0.012 | gefitinib -0.031

TRIM65 (UniProt Q6PJ69)
Chain of UniProt Q6PJ69 (Q6PJ69 whole entry, looked up): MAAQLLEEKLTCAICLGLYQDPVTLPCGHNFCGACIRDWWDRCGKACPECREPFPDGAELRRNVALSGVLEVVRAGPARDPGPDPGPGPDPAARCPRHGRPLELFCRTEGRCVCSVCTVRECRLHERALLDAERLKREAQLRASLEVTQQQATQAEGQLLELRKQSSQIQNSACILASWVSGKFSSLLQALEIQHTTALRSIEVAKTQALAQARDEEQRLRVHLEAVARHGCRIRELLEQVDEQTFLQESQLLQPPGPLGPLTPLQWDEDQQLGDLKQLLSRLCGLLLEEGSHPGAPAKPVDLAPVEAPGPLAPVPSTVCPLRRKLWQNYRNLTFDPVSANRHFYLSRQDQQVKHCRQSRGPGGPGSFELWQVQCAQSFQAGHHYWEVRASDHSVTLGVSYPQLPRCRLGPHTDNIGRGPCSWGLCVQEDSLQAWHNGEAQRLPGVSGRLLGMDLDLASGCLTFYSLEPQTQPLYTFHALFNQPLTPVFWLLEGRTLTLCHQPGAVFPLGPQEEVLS
inactive: alvocidib -0.11 | Tubastatin A 0.025 | [1] -0.044 | defactinib 0.024 | [2] -0.014 | encorafenib -0.002 | [3] 0.089 | alisertib -0.02 | [4] 0.023 | gefitinib 0.003

TRMT10A (UniProt Q8TBZ6)
Chain of UniProt Q8TBZ6 (Q8TBZ6 whole entry, looked up): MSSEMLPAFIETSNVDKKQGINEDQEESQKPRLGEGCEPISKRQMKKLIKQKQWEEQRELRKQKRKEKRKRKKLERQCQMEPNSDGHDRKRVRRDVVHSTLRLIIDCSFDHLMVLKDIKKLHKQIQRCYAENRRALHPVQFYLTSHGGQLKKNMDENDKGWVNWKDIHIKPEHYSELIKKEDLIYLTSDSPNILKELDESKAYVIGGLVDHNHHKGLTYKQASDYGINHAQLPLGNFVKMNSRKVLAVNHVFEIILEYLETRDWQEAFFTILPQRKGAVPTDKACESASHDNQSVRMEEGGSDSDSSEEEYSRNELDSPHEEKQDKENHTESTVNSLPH
inactive: alvocidib 0.003 | Tubastatin A -0.008 | [1] 0.095 | defactinib -0.01 | [2] 0.09 | encorafenib -0.031 | [3] -0.012 | alisertib 0.015 | [4] -0.021 | gefitinib -0.004

TTC4 (UniProt O95801)
inactive: alvocidib -0.012 | Tubastatin A -0.183 | [1] 0.078 | defactinib 0.004 | [2] 0.003 | encorafenib 0.021 | [3] -0.005 | alisertib 0.008 | [4] -0.017 | gefitinib -0.003

TRIM33 isoform 2 (UniProt Q9UPN9)
inactive: alvocidib -0.029 | Tubastatin A -0.131 | [1] 0.016 | defactinib -0.001 | [2] -0.006 | encorafenib 0.006 | [3] 0.052 | alisertib -0.003 | [4] 0.046 | gefitinib 0.005

TUBGCP4 (UniProt Q9UGJ1)
Chain of UniProt Q9UGJ1 (Q9UGJ1 whole entry, looked up): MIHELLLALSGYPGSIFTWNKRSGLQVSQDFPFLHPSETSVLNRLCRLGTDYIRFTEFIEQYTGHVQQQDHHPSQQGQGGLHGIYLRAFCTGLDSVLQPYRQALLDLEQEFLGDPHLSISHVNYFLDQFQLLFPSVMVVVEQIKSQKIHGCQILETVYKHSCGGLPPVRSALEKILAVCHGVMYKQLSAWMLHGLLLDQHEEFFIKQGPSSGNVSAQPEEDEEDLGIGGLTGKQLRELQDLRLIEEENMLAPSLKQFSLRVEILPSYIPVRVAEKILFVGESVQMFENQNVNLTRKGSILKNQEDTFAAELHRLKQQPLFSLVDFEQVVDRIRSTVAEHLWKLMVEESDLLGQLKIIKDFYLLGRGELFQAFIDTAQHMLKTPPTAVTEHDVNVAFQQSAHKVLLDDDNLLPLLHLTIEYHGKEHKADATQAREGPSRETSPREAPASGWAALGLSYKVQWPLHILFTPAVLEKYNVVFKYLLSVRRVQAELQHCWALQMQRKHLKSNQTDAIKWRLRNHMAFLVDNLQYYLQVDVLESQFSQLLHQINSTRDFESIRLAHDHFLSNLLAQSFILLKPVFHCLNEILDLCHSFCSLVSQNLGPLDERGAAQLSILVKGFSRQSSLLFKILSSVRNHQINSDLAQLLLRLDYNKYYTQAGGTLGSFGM
inactive: alvocidib 0 | Tubastatin A -0.081 | [1] 0.007 | defactinib -0.023 | [2] -0.025 | encorafenib -0.049 | [3] 0.047 | alisertib -0.007 | [4] -0.018 | gefitinib -0.043

TOE1 (UniProt Q96GM8)
inactive: alvocidib -0.01 | Tubastatin A -0.136 | [1] 0.027 | defactinib 0.019 | [2] -0.044 | encorafenib -0.034 | [3] 0.165 | alisertib -0.041 | [4] -0.011 | gefitinib -0.047

TRIM44 (UniProt Q96DX7)
inactive: alvocidib 0 | Tubastatin A -0.013 | [1] 0.057 | defactinib -0.045 | [2] 0.04 | encorafenib -0.047 | [3] -0.034 | alisertib 0.041 | [4] -0.121 | gefitinib 0.088

TPM3 isoform 2 (UniProt P06753)
inactive: alvocidib 0.03 | Tubastatin A 0.033 | [1] -0.012 | defactinib 0 | [2] -0.144 | encorafenib 0 | [3] -0.071 | alisertib 0 | [4] -0.024 | gefitinib 0.059

UBA1 (UniProt P22314)
inactive: alvocidib 0.012 | Tubastatin A -0.082 | [1] 0.007 | defactinib -0.011 | [2] -0.026 | encorafenib -0.017 | [3] 0.139 | alisertib 0.001 | [4] 0.002 | gefitinib -0.01

TUBA1C (UniProt Q9BQE3)
inactive: alvocidib 0 | Tubastatin A -0.001 | [1] 0.011 | defactinib 0.009 | [2] 0.06 | encorafenib -0.002 | [3] 0.023 | alisertib -0.012 | [4] 0.001 | gefitinib -0.042

TMPO (UniProt P42167)
Chain of UniProt P42167 (P42167 whole entry, looked up): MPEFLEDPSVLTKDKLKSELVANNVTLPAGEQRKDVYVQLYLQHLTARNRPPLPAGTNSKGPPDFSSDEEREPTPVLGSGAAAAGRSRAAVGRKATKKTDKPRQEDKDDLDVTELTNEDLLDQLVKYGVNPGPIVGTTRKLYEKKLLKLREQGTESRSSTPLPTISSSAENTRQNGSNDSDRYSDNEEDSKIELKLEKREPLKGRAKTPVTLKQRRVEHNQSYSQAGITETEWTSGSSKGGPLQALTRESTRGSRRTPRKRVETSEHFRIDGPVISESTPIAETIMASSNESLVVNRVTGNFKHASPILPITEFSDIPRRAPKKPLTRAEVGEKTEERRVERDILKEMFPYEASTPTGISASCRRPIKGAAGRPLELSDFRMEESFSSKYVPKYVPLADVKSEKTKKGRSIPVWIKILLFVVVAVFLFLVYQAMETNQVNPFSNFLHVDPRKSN
inactive: alvocidib -0.007 | Tubastatin A 0.018 | [1] -0.034 | defactinib -0.015 | [2] 0.029 | encorafenib 0.035 | [3] -0.163 | alisertib -0.026 | [4] -0.025 | gefitinib 0.027

TMEM97 (UniProt Q5BJF2)
inactive: alvocidib -0.081 | Tubastatin A 0.114 | [1] -0.016 | defactinib -0.021 | [2] 0.091 | encorafenib -0.008 | [3] -0.042 | alisertib -0.026 | [4] 0.014 | gefitinib -0.017

UBXN6 (UniProt Q9BZV1)
inactive: alvocidib 0.014 | Tubastatin A -0.087 | [1] 0.03 | defactinib -0.019 | [2] 0.055 | encorafenib 0.042 | [3] 0.104 | alisertib 0.017 | [4] 0.006 | gefitinib 0.006

TNIK isoform 4 (UniProt Q9UKE5)
inactive: alvocidib -0.015 | Tubastatin A -0.071 | [1] 0.085 | defactinib 0.148 | [2] -0.04 | encorafenib -0.026 | [3] -0.097 | alisertib -0.026 | [4] 0.247 | gefitinib -0.005

TRAPPC12 (UniProt Q8WVT3)
Chain of UniProt Q8WVT3 (Q8WVT3 whole entry, looked up): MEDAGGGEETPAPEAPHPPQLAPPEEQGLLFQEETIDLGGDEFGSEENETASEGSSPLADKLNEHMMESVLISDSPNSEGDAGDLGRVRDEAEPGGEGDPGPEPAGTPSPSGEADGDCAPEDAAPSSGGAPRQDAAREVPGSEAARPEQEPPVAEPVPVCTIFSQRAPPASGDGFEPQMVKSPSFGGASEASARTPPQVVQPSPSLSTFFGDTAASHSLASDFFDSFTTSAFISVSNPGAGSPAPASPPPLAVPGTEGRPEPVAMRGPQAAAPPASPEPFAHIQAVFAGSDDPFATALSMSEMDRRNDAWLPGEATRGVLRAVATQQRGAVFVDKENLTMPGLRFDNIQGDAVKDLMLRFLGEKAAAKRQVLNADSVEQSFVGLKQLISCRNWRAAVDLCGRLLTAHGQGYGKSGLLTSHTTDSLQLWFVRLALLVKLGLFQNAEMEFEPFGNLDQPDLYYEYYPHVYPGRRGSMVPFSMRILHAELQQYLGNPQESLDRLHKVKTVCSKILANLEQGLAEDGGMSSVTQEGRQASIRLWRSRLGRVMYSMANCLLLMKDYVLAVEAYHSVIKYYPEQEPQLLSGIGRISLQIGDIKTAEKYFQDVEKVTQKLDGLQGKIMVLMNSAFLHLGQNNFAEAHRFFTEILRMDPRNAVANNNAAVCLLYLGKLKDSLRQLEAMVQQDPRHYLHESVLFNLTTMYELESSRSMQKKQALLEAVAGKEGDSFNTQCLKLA
inactive: alvocidib -0.009 | Tubastatin A -0.079 | [1] 0.063 | defactinib 0.002 | [2] -0.039 | encorafenib 0.065 | [3] 0.057 | alisertib 0.034 | [4] 0.01 | gefitinib 0.022

TRAPPC9 isoform 2 (UniProt Q96Q05)
Chain of UniProt Q96Q05 (Q96Q05 whole entry, looked up): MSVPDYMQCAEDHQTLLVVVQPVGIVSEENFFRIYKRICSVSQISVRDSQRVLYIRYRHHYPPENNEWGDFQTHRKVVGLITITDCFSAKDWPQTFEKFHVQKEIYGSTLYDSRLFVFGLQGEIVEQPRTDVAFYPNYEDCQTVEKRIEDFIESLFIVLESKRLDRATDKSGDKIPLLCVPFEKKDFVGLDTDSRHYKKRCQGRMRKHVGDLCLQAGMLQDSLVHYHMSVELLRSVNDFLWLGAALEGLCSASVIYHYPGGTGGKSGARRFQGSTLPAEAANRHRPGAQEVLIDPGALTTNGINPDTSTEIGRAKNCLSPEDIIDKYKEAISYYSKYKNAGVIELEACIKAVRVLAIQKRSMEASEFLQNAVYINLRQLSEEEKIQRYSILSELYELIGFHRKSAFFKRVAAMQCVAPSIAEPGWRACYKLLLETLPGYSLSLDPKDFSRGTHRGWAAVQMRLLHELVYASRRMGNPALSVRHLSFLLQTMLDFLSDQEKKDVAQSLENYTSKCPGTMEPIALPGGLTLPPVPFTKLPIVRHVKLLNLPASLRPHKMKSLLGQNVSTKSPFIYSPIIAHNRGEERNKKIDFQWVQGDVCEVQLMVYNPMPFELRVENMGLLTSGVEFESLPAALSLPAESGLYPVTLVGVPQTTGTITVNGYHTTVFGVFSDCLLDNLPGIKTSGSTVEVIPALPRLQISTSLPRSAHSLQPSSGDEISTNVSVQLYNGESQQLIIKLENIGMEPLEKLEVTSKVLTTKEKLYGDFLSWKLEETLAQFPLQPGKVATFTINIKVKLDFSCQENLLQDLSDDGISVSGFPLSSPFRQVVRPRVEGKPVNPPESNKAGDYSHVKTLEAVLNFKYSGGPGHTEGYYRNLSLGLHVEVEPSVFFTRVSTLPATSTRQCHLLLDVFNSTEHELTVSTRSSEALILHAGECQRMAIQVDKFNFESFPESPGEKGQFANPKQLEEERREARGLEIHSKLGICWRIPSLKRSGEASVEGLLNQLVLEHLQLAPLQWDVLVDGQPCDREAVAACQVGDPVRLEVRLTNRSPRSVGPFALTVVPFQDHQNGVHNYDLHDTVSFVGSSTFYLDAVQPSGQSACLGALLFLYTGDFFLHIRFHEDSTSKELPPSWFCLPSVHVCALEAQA
inactive: alvocidib -0.017 | Tubastatin A -0.128 | [1] 0.002 | defactinib -0.011 | [2] -0.075 | encorafenib 0.022 | [3] -0.015 | alisertib -0.036 | [4] 0.021 | gefitinib -0.017

UBP1 (UniProt Q9NZI7)
inactive: alvocidib 0.049 | Tubastatin A -0.121 | [1] 0.058 | defactinib 0.077 | [2] 0.002 | encorafenib 0.115 | [3] 0.019 | alisertib 0.059 | [4] -0.011 | gefitinib -0.073

TUBB3 (UniProt Q13509)
inactive: alvocidib -0.001 | Tubastatin A -0.081 | [1] 0.006 | defactinib 0.023 | [2] -0.034 | encorafenib -0.004 | [3] 0.072 | alisertib 0.007 | [4] 0.007 | gefitinib -0.016

TJP1 isoform 2 (UniProt Q07157)
inactive: alvocidib -0.011 | Tubastatin A 0.047 | [1] -0.02 | defactinib -0.018 | [2] 0.043 | encorafenib -0.013 | [3] 0.011 | alisertib -0.007 | [4] 0.007 | gefitinib -0.017

TUBA3C (UniProt P0DPH7)
inactive: alvocidib -0.012 | Tubastatin A -0.15 | [1] 0.01 | defactinib -0.013 | [2] -0.018 | encorafenib -0.037 | [3] 0.042 | alisertib -0.023 | [4] -0.035 | gefitinib -0.005

TRIM25 (UniProt Q14258)
Chain of UniProt Q14258 (Q14258 whole entry, looked up): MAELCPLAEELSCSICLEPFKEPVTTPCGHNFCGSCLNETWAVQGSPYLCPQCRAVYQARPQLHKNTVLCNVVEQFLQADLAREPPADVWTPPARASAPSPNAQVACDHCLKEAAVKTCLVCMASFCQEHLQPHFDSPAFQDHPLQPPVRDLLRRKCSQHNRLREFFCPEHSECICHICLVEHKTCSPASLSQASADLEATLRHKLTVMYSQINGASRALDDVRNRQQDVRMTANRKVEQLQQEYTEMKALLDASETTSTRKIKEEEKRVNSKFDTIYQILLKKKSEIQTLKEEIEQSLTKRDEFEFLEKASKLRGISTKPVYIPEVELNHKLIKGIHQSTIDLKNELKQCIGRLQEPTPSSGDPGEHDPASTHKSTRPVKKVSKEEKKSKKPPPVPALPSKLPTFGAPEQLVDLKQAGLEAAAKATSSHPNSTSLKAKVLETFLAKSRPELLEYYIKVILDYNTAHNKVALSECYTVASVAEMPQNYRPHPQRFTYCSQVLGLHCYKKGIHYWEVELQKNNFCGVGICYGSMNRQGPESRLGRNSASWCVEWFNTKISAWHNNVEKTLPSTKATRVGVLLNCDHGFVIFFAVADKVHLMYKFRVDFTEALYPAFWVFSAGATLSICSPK
inactive: alvocidib 0.022 | Tubastatin A -0.04 | [1] 0.009 | defactinib -0.009 | [2] 0.042 | encorafenib -0.011 | [3] -0.058 | alisertib -0.01 | [4] -0.002 | gefitinib -0.029

TCAF2 (UniProt A6NFQ2)
inactive: alvocidib -0.016 | Tubastatin A -0.183 | [1] -0.026 | defactinib 0.067 | [2] -0.026 | encorafenib 0.006 | [3] 0.044 | alisertib 0.03 | [4] -0.067 | gefitinib -0.042

TRIM11 (UniProt Q96F44)
inactive: alvocidib -0.015 | Tubastatin A -0.021 | [1] 0.037 | defactinib 0.016 | [2] -0.007 | encorafenib 0.029 | [3] 0.053 | alisertib -0.026 | [4] -0.055 | gefitinib 0.004
